Data on 40 molecules can be found in ChEMBL document CHEMBL3433997, “St. Jude Leishmania screening dataset” (2016).

The target of the test is Glucose transporter (Leishmania mexicana) (UniProt O61059). Kind of test: ST_JUDE_LEISH: Cytotoxicity at 2uM final concentration against transgenic Leishmania Mexicana promastigotes LmGT2 that are glucose transport deficient and complemented with the L. Mexicana glucose transporter 2. Activity is measured by DNA content using SYBR green in vitro. Type of test: functional.
One may read the inhibition as the relative decrease from the control value, in per cent. Turning to `COc1ccc2nccc(N3C[C@H]4C[C@@H]3CN4CCNCc3ccc4c(n3)NC(=O)CS4)c2n1`, the inhibition was -1.32%. The figure for `CCn1c(-c2nonc2N)nc2c(-c3ccccc3)ncc(OCCCCNCCc3ncc[nH]3)c21` is -0.64%.

In the case of `COc1ccc2nc(C)cc(Nc3ccc(Cl)c(Cl)c3)c2c1`, the inhibition is 17.3%. As for `CNS(=O)(=O)CCNCc1ccc(-c2ccc3ncnc(Nc4ccc(OCc5ccccc5)cc4)c3c2)o1`, the inhibition came to 3.83%. In the case of `FC(F)(F)c1ccccc1OCc1cc(-c2ccncc2)c(COc2ccccc2C(F)(F)F)cc1C1=CCNCC1` it was 2.81%.

Regarding `CS(=O)(=O)Nc1ccc2[nH]cc(C3CCN(CCCCCNC(=O)/C=C/c4ccc(Cl)c(Cl)c4)CC3)c2c1`, the inhibition was determined as 3.35%.

As for `Cn1cnc2c(SCc3ccccc3OCc3ccccc3)ncnc21`, the inhibition was 4.68%.

`COc1ccc(-c2ccc(NC(=O)c3cccc(C#N)c3)cc2)cc1CN1CCC(O)CC1`: the inhibition was 2.05%.

As for `COc1cc(F)c2ncc(Cl)c(CCN3CCC(NCc4ccc5c(c4)OCCO5)CC3)c2c1`, the inhibition is 68.8%.

On to `CN(C)S(=O)(=O)c1ccc(Nc2nc(NCCC3C=NC=N3)nc3cc[nH]c(=O)c23)cc1` (stereo not given), for which the inhibition is 4.93%. As to `O=C(CN1CCCCC1)Nc1ccc(Nc2nccc(NCC(O)c3ccccc3)n2)cc1` (stereo not given), the inhibition amounted to 7.17%. The figure for `COc1ccc2ncc(Cl)c(CCN3CCC(NCc4ccc5c(n4)NC(=O)CS5)CC3)c2c1` is 2.97%; for `COc1cc(Nc2nccc(N3CCC(NC(=O)c4cc5ccccc5s4)C3)n2)cc(OC)c1OC` (stereo not given) it is -0.45%; for `O=C(CCN1C(=O)c2ccccc2C1=O)N1CCN(CC=Cc2ccccc2)CC1` it is -1.76%. The figure for `CCc1c(CCNCCCCCCNCCc2ccc([N+](=O)[O-])cc2)ccc(OC)c1OC` is 12.9%; for `Cn1nc(-c2ccc(NC(=O)Nc3cc(C(F)(F)F)ccc3F)cc2)c2cnc(NCCc3c[nH]cn3)nc21` it is 2.46%; for `N#Cc1ccc(CN2CCCN(Cc3cccc(NC(=O)c4ccc(Cl)c(Cl)c4)c3)CC2)cc1` it is 9.89%. In the case of `NS(=O)(=O)c1cccc(Br)c1` it was 2.22%; in that of `CCN(CCCN1CCCCC1)c1cc(C)nc(Nc2ccc(C)c(Br)c2)n1`, 7.62%. Take `O=c1c(NCCCN(Cc2ccc(F)cc2)c2ccccn2)c(NCc2cccnc2)c1=O`: the inhibition is 1.65%. For the molecule `O=c1cc(NCCCNCc2cc3c(Cl)cc(Cl)cc3[nH]2)[nH]c2ccccc12`, the inhibition is -0.14%.

As to `O=S(=O)(NCCN1CCCC1)c1cccc(-c2ccc(CNC3Cc4ccccc4C3)cc2)c1`, the inhibition was determined as 8.14%. The figure for `O=C(/C=C/c1ccc(Cl)cc1)NCCCCCN1CCCC(C(=O)Nc2ccc(F)c(Cl)c2)C1` (stereo not given) is 2.38%.

With `O=C(c1cc(C(=O)Nc2ccccc2)c(=O)n(-c2ccccc2)c1)c1cc(Cl)ccc1O`, the inhibition turned out to be 2.58%.

Consider `Cc1nc(C)c(-c2ccc(Oc3ccc(OC(F)(F)F)cc3)cc2)c(O)c1I`, for which the inhibition was -1.65%. In the case of `COc1ccccc1CCNc1nc(C)cc(N[C@@H](Cc2ccccc2)C(=O)NCCCOC(C)C)n1`, the inhibition is -0.1%.

For `CCN(CCCN1CCCC1)c1cc(C)nc(Nc2ccc(Cl)cc2)n1`, the inhibition was -0.13%. As for `Cc1ccc(O)c(CN2CCCC(COC(c3ccc(F)cc3)c3ccc(F)cc3)C2)c1` (stereo not given), the inhibition was -4.12%.

For the molecule `CC(=O)N/N=C/[C@H](CCc1ccccc1)NC(=O)[C@H](CC(C)C)NC(=O)c1ccc(OCCN2CCOCC2)cc1`, the inhibition is 3.05%. For `CC1CNC(c2cccc(NC(=O)Nc3cccc(C4=NC(C)CN4)c3)c2)=N1` (stereo not given), the inhibition came to 6.15%. The figure for `Cc1ccc(Cn2ncc(N3CCCNCC3)c(Cl)c2=O)cc1NC(=O)Nc1ccc(-c2ccccc2)cc1` is 4.8%; for `CN(C)CCOc1cc(NC(=O)Nc2ccc(-c3ccncc3)c(C(F)(F)F)c2)ccc1Cl` it is 9.08%. In the case of `COc1ccc(OCC(=O)Nc2cc(-c3nc4ccccc4[nH]3)ccc2Cl)cc1` it was 3.14%; in that of `Cc1ccc(NC(=O)c2ccc(N3CCN(c4ccncc4)CC3)cc2)cc1F`, 82.4%. In the case of `COc1ccc(-c2ccc(NC(=O)c3cccc(Cl)c3)cc2)cc1CN1CCN(C)CC1` it was 3.15%; in that of `CCc1cn2c3c(cc(C(=O)N[C@@H](Cc4cc(F)cc(F)c4)[C@H](O)CNC4CCCCC4)cc13)N(C)S(=O)(=O)CC2`, -2.62%. Regarding `O=C(Nc1cccc(-c2csc(-c3nc4ccccc4[nH]3)c2)c1)c1cccnc1`, the inhibition is -0.53%. With `CCC(C)NCC(O)(c1ccc(Cl)cc1)c1ccc(Cl)cc1` (stereo not given), the inhibition was -0.2%.

As for `COc1ccc(C2CC(=O)C3=C(C2)NC(C)=C(C(=O)OC(C)C)C3c2ccc(O)cc2)cc1OC` (stereo not given), the inhibition turned out to be 5.45%. The figure for `CCC[C@@H]([C@@H](CC1CCCCC1)C(=O)N[C@H](C(=O)Nc1nccs1)C(C)(C)SC)N(O)C=O` is 8.5%.
